From publication PMC5540273 (PLoS ONE, 2017)

Assays:
Conditions in all cases: concentration: 1 μM, replicates: in singlicate; n = 1
TIE2 = test system: T1, TIE2
T1 construct: gene TEK

TLK1 = test system: TLK1
TLK2 = test system: TLK2
TNIK = test system: TNIK
TNK1 = test system: TNK1
TNK2 = test system: TNK2
TNNI3K = test system: TNNI3K
TRKA = test system: T2, TRKA
T2 construct: gene NTRK1

TRKB = test system: TRKB
TRKC = test system: T3, TRKC
T3 construct: gene NTRK3
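Further: KINOMEscan kinase panel screen.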

| SMILES | %Inh (TIE2) [%] | %Inh (TLK1) [%] | %Inh (TLK2) [%] | %Inh (TNIK) [%] | %Inh (TNK1) [%] | %Inh (TNK2) [%] | %Inh (TNNI3K) [%] | %Inh (TRKA) [%] | %Inh (TRKB) [%] | %Inh (TRKC) [%] |
| --- | --- | --- | --- | --- | --- | --- | --- | --- | --- | --- |
| Cn1c(=O)c(F)c(Nc2ccc(I)cc2F)c2c(=O)n(OC[C@H](O)CO)cnc21 | 9 | 0 | 0 | 0 | 29 | 0 | 4 | 0 | 0 | 0 |
| COc1cc(OC)cc(-c2cc3cnc(N)nc3nc2NC(=O)NC(C)(C)C)c1 | 18 | 0 | 0 | 0 | 14 | 100 | 0 | 0 | 0 | 0 |
| Nc1ncnc2c1ncn2-c1cccc(F)c1 [SKF-97560] | 0 | 0 | 0 | 4 | 23 | 15 | 100 | 60 | 41 | 41 |
| CCn1c(-c2ccoc2)nc2cnccc21 [SB-733887] | 7 | 0 | 0 | 0 | 0 | 3 | 11 | 0 | 41 | 13 |
| FC(F)(F)c1ccc(-c2ncn(CCCN3CCOCC3)c2-c2ccncc2)cc1 [SB-217780] | 6 | 0 | 0 | 0 | 1 | 0 | 0 | 14 | 0 | 0 |
| CCCNC(=O)Nc1ccc(Oc2ncnc3ccn(C)c23)cc1 | 7 | 3 | 0 | 18 | 0 | 0 | 0 | 0 | 0 | 13 |
| O=C(NCCNc1ccnc(Nc2ccc(F)cc2)n1)Nc1ccc2c(c1)OCO2 [GSK1379882] | 0 | 22 | 20 | 0 | 0 | 9 | 0 | 4 | 0 | 17 |
| O=C1NC(=O)C(c2ccccc2)=C1Nc1cccc(O)c1 [SB-390534] | 13 | 26 | 98.4 | 16 | 5 | 0 | 4 | 0 | 0 | 37 |
| O=C(Nc1n[nH]c2nc(-c3ccccc3)c(Cl)cc12)C1CC1 [SB-734909] | 15 | 0 | 6 | 8 | 0 | 0 | 0 | 0 | 0 | 0 |
| Cc1cccc(-c2nc(Nc3ccc4c(cnn4C)c3)c3ccccc3n2)n1 [GW876731] | 27 | 0 | 11 | 0 | 43 | 0 | 0 | 44 | 0 | 0 |
| CCC(=O)c1c(-c2ccccc2)c2cc(Cl)ccc2c(=O)n1Cc1cc(S(C)(=O)=O)n(CC(F)F)n1 | 2 | 0 | 0 | 0 | 0 | 0 | 0 | 0 | 0 | 1 |
| O=C(NCc1cccs1)c1cc(C(=O)c2c(Cl)cccc2Cl)c[nH]1 [GW823670] | 2 | 0 | 0 | 5 | 26 | 0 | 0 | 0 | 0 | 0 |
| CCS(=O)(=O)c1ccc(OC)c(Nc2ncc(-c3ccc(F)cc3)o2)c1.Cl [GW591947] | 0 | 0 | 0 | 0 | 0 | 12 | 8 | 15 | 0 | 0 |
| OCCCNc1nccc(-c2c(-c3cccc(C(F)(F)F)c3)nn3cc(C(F)(F)F)ccc23)n1 [GW630813] | 0 | 6 | 0 | 3 | 0 | 0 | 0 | 0 | 7 | 3 |
| COc1ccc(-c2coc3ccc(-c4nnc(SCc5cccc(C#N)c5)o4)cc23)cc1 | 5 | 25 | 0 | 21 | 10 | 0 | 20 | 17 | 0 | 3 |
| Cc1ccccc1COc1cc(-n2cnc3cc(Cl)ccc32)sc1C(N)=O [GW813349] | 0 | 0 | 0 | 30 | 12 | 0 | 0 | 0 | 0 | 5 |
| Cc1nn2c(=O)cc(N3CCOCC3)nc2n1Cc1cccc(Cl)c1Cl [GSK2342769] | 0 | 0 | 0 | 0 | 0 | 16 | 5 | 0 | 0 | 4 |
| CC(C)(C)c1ccc(C(=O)Nc2cn3cc(-c4ccccc4)ccc3n2)cc1 | 0 | 8 | 0 | 18 | 0 | 6 | 6 | 0 | 7 | 3 |

| SMILES | %Inh (TIE2) [%] | %Inh (TLK1) [%] | %Inh (TLK2) [%] | %Inh (TNIK) [%] | %Inh (TNK1) [%] | %Inh (TNK2) [%] | %Inh (TNNI3K) [%] | %Inh (TRKA) [%] | %Inh (TRKB) [%] | %Inh (TRKC) [%] |
| --- | --- | --- | --- | --- | --- | --- | --- | --- | --- | --- |
| Cc1cccc(-c2cc(-c3c[nH]nc3-c3ccccn3)ccn2)c1 [GW679395] | 0 | 0 | 0 | 59 | 0 | 4 | 9 | 0 | 13 | 20 |
| Nc1n[nH]c2ncc(-c3ccccc3)cc12 [SB-517081] | 0 | 0 | 2 | 1 | 0 | 21 | 12 | 17 | 37 | 31 |
| CCCC(=O)Nc1n[nH]c2ncc(-c3cccc4ccccc34)cc12 [SB-642057] | 0 | 32 | 100 | 0 | 0 | 4 | 5 | 0 | 0 | 0 |
| CN(C)c1cc(-c2ccc3c(N)n[nH]c3c2)nc(N)n1 [GSK2219329] | 0 | 9 | 0 | 0 | 0 | 1 | 0 | 0 | 0 | 0 |
| Cc1nnc(-c2ccc(C)c(-c3ccc(C(=O)O)cc3)c2)o1 [GW608005] | 0 | 0 | 0 | 0 | 0 | 0 | 0 | 0 | 20 | 0 |
| COc1cc2ncn(-c3cc(OCc4ccc(S(C)(=O)=O)cc4)c(C(N)=O)s3)c2cc1OC [GW869979] | 0 | 5 | 0 | 37 | 5 | 18 | 0 | 50 | 31 | 44 |
| C[C@@H]1CC[C@H](C(=O)NC2CCCCC2)CN1c1cc(-c2ccc3c(N)n[nH]c3c2)nc(N)n1 [GSK2291363] | 0 | 5 | 0 | 8 | 0 | 18 | 5 | 9 | 0 | 0 |
| COc1ccc(-n2cnc3c(N)ncnc32)cc1 [SKF-97236] | 18 | 0 | 0 | 18 | 0 | 0 | 18 | 61 | 9 | 0 |
| COc1cc2nccc(Nc3ccc(OCc4ccc(NC(C)=O)cc4)cc3)c2cc1OC.Cl [GW440135] | 1 | 0 | 0 | 0 | 0 | 16 | 0 | 37 | 0 | 21 |
| COc1cc2nccc(Nc3cccc(Oc4ccccc4)c3)c2cc1OC.Cl [GW284543] | 12 | 0 | 0 | 0 | 0 | 12 | 10 | 34 | 5 | 2 |
| Cl.c1ccc(Cn2cnc3cc(Nc4ncnc5ccccc45)ccc32)cc1 [GW272142] | 0 | 0 | 0 | 0 | 0 | 15 | 0 | 0 | 0 | 0 |
| CCC(=O)c1c(-c2ccccc2)c2cc(Cl)ccc2c(=O)n1Cc1ccc(C(=O)O)cc1 | 0 | 0 | 0 | 0 | 0 | 0 | 0 | 0 | 0 | 0 |
| Cl.NS(=O)(=O)c1cccc(Nc2cc(-c3ccc(F)cc3)n[nH]2)c1 [GW824645] | 2 | 0 | 0 | 45 | 0 | 0 | 0 | 40 | 44 | 31 |
| Nc1n[nH]c2nnc(-c3ccccc3)c(-c3ccccc3)c12 [GW554060] | 0 | 0 | 0 | 0 | 0 | 19 | 0 | 0 | 14 | 24 |
| CCC(=O)c1c(-c2ccccc2)c2cc(Cl)ccc2c(=O)n1Cc1cc(S(C)(=O)=O)n(CC(N)=O)n1 | 24 | 2 | 0 | 4 | 0 | 0 | 0 | 0 | 0 | 0 |
| Cc1c(Cn2c(C)nn3c(=O)cc(N4CCO[C@H](C)C4)nc23)cccc1C(F)(F)F [GSK2373690] | 0 | 0 | 0 | 0 | 0 | 13 | 4 | 0 | 6 | 11 |
| O=C(Nc1ccc2c(c1)OCO2)NC1CCN(c2ccnc(NCc3ccc(F)cc3)n2)CC1 [GSK1379859] | 0 | 0 | 0 | 0 | 0 | 7 | 1 | 0 | 15 | 6 |
